# Results taken from publication PMC5540273 (PLoS ONE, 2017).
# Like-named read-outs stand apart in the source and are kept apart here.
# Tests used:
# [1] = system: RPS6KA4(Kin.Dom.1-N-terminal); conditions: n = 1
# [2] = system: RPS6KA4(Kin.Dom.2-C-terminal); conditions: n = 1
# [3] = system: RPS6KA5(Kin.Dom.1-N-terminal); conditions: concentration: 1 μM, replicates: in singlicate; n = 1
# [4] = system: RPS6KA5(Kin.Dom.2-C-terminal); conditions: concentration: 1 μM, replicates: in singlicate; n = 1
# [5] = system: T1, RSK1(Kin.Dom.1-N-terminal); conditions: concentration: 1 μM, replicates: in singlicate; n = 1
# T1 construct: gene RPS6KA1
# [6] = system: T2, RSK1(Kin.Dom.2-C-terminal); conditions: concentration: 1 μM, replicates: in singlicate; n = 1
# T2 construct: gene RPS6KA1
# [7] = system: T3, RSK2(Kin.Dom.1-N-terminal); conditions: concentration: 1 μM, replicates: in singlicate; n = 1
# T3 construct: gene RPS6KA3
# [8] = system: T4, RSK2(Kin.Dom.2-C-terminal); conditions: concentration: 1 μM, replicates: in singlicate; n = 1
# T4 construct: gene RPS6KA3
# [9] = system: T5, RSK3(Kin.Dom.1-N-terminal); conditions: concentration: 1 μM, replicates: in singlicate; n = 1
# T5 construct: gene RPS6KA2
# [10] = system: T6, RSK3(Kin.Dom.2-C-terminal); conditions: concentration: 1 μM, replicates: in singlicate; n = 1
# T6 construct: gene RPS6KA2
# [11] = system: T7, RSK4(Kin.Dom.1-N-terminal); conditions: concentration: 1 μM, replicates: in singlicate; n = 1
# T7 construct: gene RPS6KA6
# [12] = system: T8, RSK4(Kin.Dom.2-C-terminal); conditions: concentration: 1 μM, replicates: in singlicate; n = 1
# T8 construct: gene RPS6KA6
# S6K1 = conditions: concentration: 1 μM, replicates: in singlicate; n = 1
# SBK1 = conditions: concentration: 1 μM, replicates: in singlicate; n = 1
# SGK2 = conditions: concentration: 1 μM, replicates: in singlicate; n = 1
# SGK3 = conditions: concentration: 1 μM, replicates: in singlicate; n = 1
# SGK = conditions: concentration: 1 μM, replicates: in singlicate; n = 1
# SIK2 = conditions: concentration: 1 μM, replicates: in singlicate; n = 1
# SIK = conditions: concentration: 1 μM, replicates: in singlicate; n = 1
# SLK = conditions: concentration: 1 μM, replicates: in singlicate; n = 1
# [13] = concentration: 1 μM, replicates: in singlicate
# 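Also: KINOMEscan kinase panel screen.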
compound,measurement,setting,value
CCn1c(-c2nonc2N)nc2c(C#CC(C)(C)O)ncc(OCCCCN)c21.O=C(O)C(F)(F)F.O=C(O)C(F)(F)F [GSK507274],%Inh,[1]; 1 µM,10%
same,%Inh,[2]; 1 µM,99%
O=C(Nc1cccc(-c2nn3ncccc3c2-c2ccnc(Nc3ccccc3)n2)c1)c1c(F)cccc1F [GSK198271],%Inh,[1]; [13],18%
same,%Inh,[2]; [13],0%
same,%Inh,[3],18%
same,%Inh,[4],0%
same,%Inh,[5],95.3%
same,%Inh,[6],5%
same,%Inh,[7],0%
same,%Inh,[8],0%
same,%Inh,[9],37%
same,%Inh,[10],17%
same,%Inh,[11],1%
same,%Inh,[12],22%
same,%Inh,S6K1,0%
same,%Inh,SBK1,13%
same,%Inh,SGK2,0%
same,%Inh,SGK3,4%
same,%Inh,SGK,0%
same,%Inh,SIK2,6%
same,%Inh,SIK,44%
same,%Inh,SLK,95%
O=C(Nc1cccc(Oc2ccc3nc(NC(=O)C4CC4)cn3n2)c1)c1ccccc1C(F)(F)F,%Inh,[1]; [13],35%
same,%Inh,[2]; [13],0%
same,%Inh,[3],0%
same,%Inh,[4],17%
same,%Inh,[5],6%
same,%Inh,[6],0%
same,%Inh,[7],0%
same,%Inh,[8],55%
same,%Inh,[9],6%
same,%Inh,[10],0%
same,%Inh,[11],0%
same,%Inh,[12],0%
same,%Inh,S6K1,0%
same,%Inh,SBK1,0%
same,%Inh,SGK2,7%
same,%Inh,SGK3,0%
same,%Inh,SGK,0%
same,%Inh,SIK2,28%
same,%Inh,SIK,1%
same,%Inh,SLK,32%
C[C@@H]1CC[C@@H](C(=O)Nc2ccccc2)CN1c1cc(-c2ccc3c(N)n[nH]c3c2)nc(N)n1 [GSK2286062],%Inh,[1]; [13],4%
same,%Inh,[2]; [13],0%
same,%Inh,[3],6%
same,%Inh,[4],2%
same,%Inh,[5],14%
same,%Inh,[6],3%
same,%Inh,[7],7%
same,%Inh,[8],19%
same,%Inh,[9],2%
same,%Inh,[10],24%
same,%Inh,[11],0%
same,%Inh,[12],17%
same,%Inh,S6K1,0%
same,%Inh,SBK1,26%
same,%Inh,SGK2,0%
same,%Inh,SGK3,0%
same,%Inh,SGK,0%
same,%Inh,SIK2,0%
same,%Inh,SIK,0%
same,%Inh,SLK,1%
CC(C)(C)c1ccc2nccc(Nc3cccc(O)c3)c2c1 [GW856795],%Inh,[1]; [13],0%
same,%Inh,[2]; [13],0%
same,%Inh,[3],0%
same,%Inh,[4],0%
same,%Inh,[5],0%
same,%Inh,[6],0%
same,%Inh,[7],0%
same,%Inh,[8],49%
same,%Inh,[9],19%
same,%Inh,[10],30%
same,%Inh,[11],0%
same,%Inh,[12],27%
same,%Inh,S6K1,9%
same,%Inh,SBK1,0%
same,%Inh,SGK2,1%
same,%Inh,SGK3,0%
same,%Inh,SGK,15%
same,%Inh,SIK2,0%
same,%Inh,SIK,0%
same,%Inh,SLK,55%
COc1ccc(Nc2nccc(NCCNC(=O)c3cc4ccccc4s3)n2)cc1 [GSK1379896],%Inh,[1]; [13],0%
same,%Inh,[2]; [13],0%
same,%Inh,[3],3%
same,%Inh,[4],0%
same,%Inh,[5],0%
same,%Inh,[6],0%
same,%Inh,[7],0%
same,%Inh,[8],23%
same,%Inh,[9],0%
same,%Inh,[10],0%
same,%Inh,[11],0%
same,%Inh,[12],0%
same,%Inh,S6K1,7%
same,%Inh,SBK1,20%
same,%Inh,SGK2,6%
same,%Inh,SGK3,0%
same,%Inh,SGK,0%
same,%Inh,SIK2,0%
same,%Inh,SIK,0%
same,%Inh,SLK,18%
O=C(NC1CCN(c2ccnc(Nc3ccc(F)cc3)n2)C1)c1cc2ccccc2s1 (centres unmarked) [GSK1379716],%Inh,[1]; [13],17%
same,%Inh,[2]; [13],0%
same,%Inh,[3],29%
same,%Inh,[4],0%
same,%Inh,[5],22%
same,%Inh,[6],13%
same,%Inh,[7],4%
same,%Inh,[8],0%
same,%Inh,[9],20%
same,%Inh,[10],4%
same,%Inh,[11],0%
same,%Inh,[12],24%
same,%Inh,S6K1,0%
same,%Inh,SBK1,24%
same,%Inh,SGK2,0%
same,%Inh,SGK3,0%
same,%Inh,SGK,14%
same,%Inh,SIK2,6%
same,%Inh,SIK,11%
same,%Inh,SLK,32%
COc1cc(Nc2nccc(N3CCC(NC(=O)c4cc5ccccc5s4)C3)n2)cc(OC)c1OC (centres unmarked) [GSK1379760],%Inh,[1]; [13],0%
same,%Inh,[2]; [13],0%
same,%Inh,[3],5%
same,%Inh,[4],4%
same,%Inh,[5],16%
same,%Inh,[6],46%
same,%Inh,[7],0%
same,%Inh,[8],18%
same,%Inh,[9],0%
same,%Inh,[10],0%
same,%Inh,[11],0%
same,%Inh,[12],11%
same,%Inh,S6K1,17%
same,%Inh,SBK1,17%
same,%Inh,SGK2,0%
same,%Inh,SGK3,10%
same,%Inh,SGK,11%
same,%Inh,SIK2,15%
same,%Inh,SIK,14%
same,%Inh,SLK,76%
Nc1n[nH]c2cnc(-c3ccccc3)cc12 [SB-642124],%Inh,[1]; [13],0%
same,%Inh,[2]; [13],71%
same,%Inh,[3],12%
same,%Inh,[4],44%
same,%Inh,[5],23%
same,%Inh,[6],0%
same,%Inh,[7],22%
same,%Inh,[8],23%
same,%Inh,[9],18%
same,%Inh,[10],3%
same,%Inh,[11],19%
same,%Inh,[12],15%
same,%Inh,S6K1,10%
same,%Inh,SBK1,22%
same,%Inh,SGK2,31%
same,%Inh,SGK3,74%
same,%Inh,SGK,74%
same,%Inh,SIK2,2%
same,%Inh,SIK,0%
same,%Inh,SLK,0%
CSc1cccc2c(-c3ccncn3)c(-c3ccc(F)cc3)nn12 [GW514786],%Inh,[1]; [13],28%
same,%Inh,[2]; [13],0%
same,%Inh,[3],3%
same,%Inh,[4],7%
same,%Inh,[5],5%
same,%Inh,[6],38%
same,%Inh,[7],0%
same,%Inh,[8],11%
same,%Inh,[9],11%
same,%Inh,[10],0%
same,%Inh,[11],0%
same,%Inh,[12],90%
same,%Inh,S6K1,0%
same,%Inh,SBK1,2%
same,%Inh,SGK2,15%
same,%Inh,SGK3,0%
same,%Inh,SGK,1%
same,%Inh,SIK2,2%
same,%Inh,SIK,2%
same,%Inh,SLK,22%
